Compound activity deposited in PubChem by Broad Institute.
PGC1a acetyl inh = PGC1a acetylation modulation, inhibitor mode; U2OS PGC1a acetylation, AlphaScreen anti-acetyl-lysine; with virally co-expressed GCN5 acetyltransferase; inhibition, % at 15.6 µM; 350,000 tested, 0.17% active; AID 651687;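 active = every replicate shows inhibition of at least 40%; inconclusive = mean inhibition at least 40% but some replicate below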
SIRT5 inh = sirtuin-5 (human) deacylase inhibition; inhibition, % at 15 µM; Purified SirT5, succinyl-peptide AMC, trypsin-coupled fluorescence; 330,000 tested, 1.1% active; in the data active = inhibition above about 15%; inconclusive = no clear call, values can overlap the other calls
Target sequence (Q9NXA8 whole entry, looked up): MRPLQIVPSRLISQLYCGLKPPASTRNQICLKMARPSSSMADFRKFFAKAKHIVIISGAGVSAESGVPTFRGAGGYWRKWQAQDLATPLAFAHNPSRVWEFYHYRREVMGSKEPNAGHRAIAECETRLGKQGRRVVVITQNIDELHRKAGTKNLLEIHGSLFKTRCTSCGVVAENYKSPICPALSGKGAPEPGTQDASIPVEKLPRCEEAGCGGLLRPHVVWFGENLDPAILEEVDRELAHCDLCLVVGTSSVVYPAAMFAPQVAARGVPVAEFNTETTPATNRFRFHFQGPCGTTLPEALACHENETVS
EWS-Fli block = EWS/Fli transcriptional activity inhibition; inhibition, % at 12.6 µM; 350,000 tested, 0.67% active; A673 NR0B1-luciferase reporter, viability-normalised;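 active = mean inhibition of at least 50% after viability correction, with every replicate also passing that limit; inconclusive = mean reaches 50% but only one of two replicates passes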;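 also: firefly luciferase signal divided by Alamar Blue viability fluorescence both relative to DMSO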
PAX8 inh HTS = lowers PAX8-driven luciferase in RMG-I cells; inhibition, % at 12.6 µM; 360,000 tested, 1.2% active; RMG-I TPO-luciferase reporter, SteadyGlo, 24 h;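 active = mean replicate inhibition at least 60% with every replicate also reaching 60%; inconclusive = only one of the two criteria is met; inactive = mean below 60% and not all replicates reaching 60%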;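 also: luciferase light reporting Pax8 driven TPO promoter activity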
LGR2 antag = inhibitors of bursicon-induced Drosophila LGR2 receptor cAMP signaling | HEK293 LGR2, CRE-luciferase, bursicon-stimulated, 4 h | inhibition, % at 9.99 µM | 380,000 tested, 0.35% active;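 active = drop in luminescence signal, shown as inhibition above about 50% in the replicate tests, limit read from the data, passing the limit was not always enough; inconclusive = probably only some replicates passing the limit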;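 also: agonist challenge used bursicon conditioned medium at about half maximal strength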
rRNA inh HTS = inhibits bacterial ribosomal RNA function over humanized ribosomes; AID 720706; E. coli WT GFP vs humanized-ribosome RFP mutants, fluorescence, 24 h; active compounds read low; DMSO median 0, no signal -100; 350,000 tested, 1.6% active; GFP signal change (wild-type ribosome), % (concentration not given with the values);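 active = significant combined selectivity score with lowered wild-type GFP, culture density cut under 30%, mutant RFP and density less affected; inactive = any of these conditions unmet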
A number is an active result; . = inactive; ? = inconclusive; / = not tested or not shown; ! = not confirmed by another sample. Rows were chosen to be rich in hits. Some 3.4% of all compounds tested hit in one or more screens of this group.

SMILES | PGC1a acetyl inh | SIRT5 inh | EWS-Fli block | PAX8 inh HTS | LGR2 antag | rRNA inh HTS
C[C@H]1CCCCO[C@H](CN(C)Cc2ccc(C(F)(F)F)cc2)[C@@H](C)CN([C@@H](C)CO)C(=O)c2cc(NS(=O)(=O)c3cccs3)ccc2O1 | . | 16 | . | 81 | . | .
CCC(=O)N1CC2(C1)[C@@H](c1ccc(-c3ccc(C)cc3)cc1)[C@@H](CO)N2S(C)(=O)=O | . | . | . | / | . | .
CN(C)c1cccc(C(=O)Nc2cc(C(F)(F)F)ccc2-n2cnc3ccccc32)c1 | / | / | . | 81 | / | .
Cc1cc(OCc2nnc(SC(C)C(=O)O)n2Cc2ccccc2)ccc1Cl (centres undefined) | . | 24 | . | . | . | .
C[C@@H]1CN([C@@H](C)CO)C(=O)c2cccc(NS(=O)(=O)c3ccc(Cl)cc3)c2O[C@H]1CN(C)CC1CC1 | . | . | . | . | . | .
CN1CCN(c2ccc(NC(=S)NC(=O)c3cccc4ccccc34)cc2)CC1 | . | . | 65 | . | . | .
COc1ccc(S(=O)(=O)Nc2ccc3c(c2)C(=O)N([C@@H](C)CO)C[C@@H](C)[C@@H](CN(C)S(=O)(=O)c2cccs2)OCCCC[C@H](C)O3)cc1 | . | 23.4 | . | . | . | .
Cc1ccccc1-c1ccc([C@H]2[C@@H](CO)N3C(=O)CN(C(=O)Nc4ccc(F)cc4)C[C@@H]23)cc1 | . | . | . | . | . | .
COCC#Cc1cnc2c(c1)C(=O)N([C@H](C)CO)C[C@H](C)[C@@H](CN(C)S(=O)(=O)c1cn(C)cn1)O2 | . | . | . | / | . | .
COC(=O)C1(C)CCc2c(ccc3ccccc23)C1=O (centres undefined) | / | . | . | . | . | .
Cc1noc(C)c1NC(=O)N(C)C[C@H]1Oc2c(NS(=O)(=O)c3ccc(Cl)cc3)cccc2C(=O)N([C@@H](C)CO)C[C@@H]1C | . | . | . | / | . | .
CC(c1cccs1)N(Cc1ccco1)C(=S)Nc1ccccc1Cl (centres undefined) | . | . | . | . | . | -20
CNC[C@H]1Oc2ccc(N)cc2CC(=O)N(C)C[C@@H]1C | / | / | / | / | / | .
CCc1cccc(C)c1NC(=S)NCC1CCN(c2ccc(OC)cc2)C1 (centres undefined) | . | . | . | . | . | .
O=C(Nc1ccc(Cl)c(Cl)c1)N[C@@H]1CC[C@H](CCn2cc(C3CCCCC3)nn2)O[C@H]1CO | . | . | . | 113.2 | . | -46.2
COc1ccc2c3c(n(C)c2c1)[C@H](CO)N(C(=O)CN1CCOCC1)CC31CCN(C(C)=O)CC1 | . | / | . | / | . | .
C[C@@H]1CCCCO[C@@H](CN(C)S(=O)(=O)c2ccc(F)cc2)[C@@H](C)CN([C@@H](C)CO)C(=O)c2cc(NS(=O)(=O)c3ccc(Cl)cc3)ccc2O1 | . | . | . | . | . | .
Cc1ccc(S(=O)(=O)Nc2ccc3c(c2)C(=O)N([C@@H](C)CO)C[C@H](C)[C@@H](CN(C)C(=O)Nc2ccccc2)OCCCC[C@H](C)O3)cc1 | . | 17 | . | . | . | .
Cc1ccc(CN(CC(=O)N/N=C/c2ccccc2[N+](=O)[O-])S(=O)(=O)c2ccc(C)cc2)cc1 | . | / | / | / | / | /
CCc1ccc(CNC(=O)C2CCCN(c3nnc(C)c4c(C)n(-c5ccccc5)nc34)C2)cc1 (centres undefined) | . | . | . | 89.5 | . | .
O=C(Nc1ccccc1)c1ccc(CN2CCc3ccccc3C2)cc1 | . | . | . | . | . | .
O=C(CCCN1C(=O)/C(=C\c2ccco2)SC1=S)Nc1ccc2ccccc2c1 | / | . | . | . | . | /
COCc1cn(CC[C@@H]2CC[C@@H](NC(=O)Nc3ccc(OC)cc3)[C@@H](CO)O2)nn1 | . | . | . | . | . | .
COc1ccc(NC(=O)N(C)C[C@H]2Oc3ccc(NC(=O)C4CCCCC4)cc3CC(=O)N([C@@H](C)CO)C[C@H]2C)cc1 | . | . | . | / | . | .
NS(=O)(=O)c1ccc(Sc2ccccn2)c([N+](=O)[O-])c1 | . | . | . | . | . | .
SMILES | PGC1a acetyl inh | SIRT5 inh | EWS-Fli block | PAX8 inh HTS | LGR2 antag | rRNA inh HTS
CCOc1ccccc1NC(=O)NNS(=O)(=O)c1cc(C)ccc1C | . | . | . | . | . | .
C[C@@H]1CCCCO[C@H](CN(C)S(=O)(=O)c2ccccc2)[C@H](C)CN([C@@H](C)CO)C(=O)c2cc(NC(=O)Nc3ccc(C(F)(F)F)cc3)ccc2O1 | . | . | . | 64 | . | .
COc1ccc(S(=O)(=O)Nc2ccc3c(c2)C(=O)N([C@H](C)CO)C[C@@H](C)[C@H](CN(C)C(=O)Nc2ccc(F)cc2)OCCCC[C@@H](C)O3)cc1 | . | 15.4 | . | . | . | .
COc1ccccc1-n1c(SCC(=O)O)nc2c(sc(=S)n2-c2ccc(C)c(C)c2)c1=O | / | 16.9 | . | . | . | -20.8
CN(C)c1ccc2c(c1)[C@@H]1C[C@H](CC(=O)NCc3cccc(F)c3)O[C@H](CO)[C@@H]1O2 | . | . | . | . | . | .
COCCn1c(C)cc(C(=O)CSc2nc3ccccc3c(=O)[nH]2)c1C | . | / | / | . | / | /
C[C@@H]1CCCCO[C@@H](CN(C)C(=O)Nc2cccc3ccccc23)[C@H](C)CN([C@H](C)CO)C(=O)c2cc(NS(=O)(=O)c3ccc(Cl)cc3)ccc2O1 | . | . | . | 94 | . | .
COc1cccc(S(=O)(=O)N(C)C[C@H]2Oc3cc(C4=CCCC4)ccc3S(=O)(=O)N([C@@H](C)CO)C[C@H]2C)c1 | . | 21.3 | . | . | . | .
CCCCC(=O)NC(c1cccc([N+](=O)[O-])c1)c1ccc2cccnc2c1O (centres undefined) | . | / | . | . | . | .
O=C(Nc1ccc(F)cc1)N1CCCCN2[C@H](CO)[C@@H](c3ccc(C#Cc4ccccc4)cc3)[C@@H]2C1 | . | . | . | . | . | .
O=C(Cc1cccnc1)N1CC(=O)N2[C@H](CO)[C@H](c3ccc(/C=C/c4ccccc4)cc3)[C@@H]2C1 | . | . | . | . | . | .
O=C(Nc1ccc(Cl)cc1)N[C@@H]1CC[C@@H](CCn2cc(C3(O)CCCC3)nn2)O[C@@H]1CO | . | . | . | . | . | .
C/C=C/c1ccc([C@H]2[C@@H](CN(C)C(=O)CC)N(C(=O)C3CC3)[C@H]2CO)cc1 | / | . | . | / | . | .
COc1ccc(S(=O)(=O)Nc2ccc3c(c2)C(=O)N([C@H](C)CO)C[C@@H](C)[C@@H](CN(C)S(=O)(=O)c2ccc(Cl)cc2)O3)cc1 | . | 20 | . | . | . | .
C[C@H]1CN([C@@H](C)CO)C(=O)c2cc(NC(=O)Nc3ccc(F)cc3)ccc2O[C@H]1CN(C)Cc1ccncc1 | . | . | . | . | . | .
O=C(Nc1ccccn1)c1onc2c1CCCC2 | . | / | / | / | 79 | /
COc1ccc(NC(=O)Nc2ccc3c(c2)C(=O)N([C@H](C)CO)C[C@@H](C)[C@@H](CN(C)Cc2ccccc2)OCCCC[C@H](C)O3)cc1 | . | 21 | ? | . | . | .
CC(C)NC(=O)N1Cc2cc(C(=O)NC3CCCCC3)nc(-c3cccc(-c4cccnc4)c3)c2[C@@H]1CCO | . | . | . | . | . | -40!
C[C@@H]1CN([C@@H](C)CO)C(=O)c2cc(NC(=O)Nc3ccc4c(c3)OCO4)ccc2O[C@@H]1CN(C)Cc1ccc(C(F)(F)F)cc1 | . | 17 | . | / | / | /
Cn1nc(C(F)(F)F)c2cc(C(=O)Nc3ccc(F)c(Cl)c3)sc21 | . | . | . | . | . | -30
O=[N+]([O-])c1ccc(NC(=S)N2CCc3ccccc32)cc1 | / | . | / | . | . | -19
COC(=O)c1nn(-c2ccc(OC)cc2)c(=O)cc1O | / | . | . | . | . | .
